Assay outcomes from PubChem BioAssay.
Compounds with a hit are over-represented: about 4.8% of the library has one in this group of screens.
DAX1 inh-1 – inhibitors of DAX1 repression of SF-1 activated StAR promoter; HEK293T StAR-luciferase reporter, SF-1/DAX-1 repression relief; inhibition, % at 6.8 µM; 370,000 compounds, 1.1% hits;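 active = inhibition above the mean over all tested compounds plus 3 SD, cut at about 3.6% in these data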;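 also: 0% = DAX-1 cells with DMSO and 100% = cells lacking DAX-1 with DMSO; higher inhibition means more luminescence from relief of DAX-1 repression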
SMARCA2 act – increases SMARCA2 function in MMTV reporter cells; MG213 cells, MMTV-luciferase reporter, dexamethasone, overnight; activation, % at 9.1 µM; 370,000 compounds, 1% hits; AID 652017; in the data active = activation above about 7.8%;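 also: 0% = vehicle wells and 100% = reference activator wells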
DAX1 inh-2 – inhibits human nuclear receptor DAX1 | P51843 | HEK293 Gal4-DAX1 luciferase reporter, luminescence | inhibition, % at 6.75 µM | 340,000 compounds, 0.99% hits;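 active = inhibition above the mean over all tested compounds plus 3 SD, cut at about 4.2% in these data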;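 also: 0% = DAX1-transfected cells with DMSO and 100% = empty-vector control cells with DMSO; inhibition shows as a rise in luminescence from relieved DAX1 repression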
Target sequence (P51843 207-470 limits assumed): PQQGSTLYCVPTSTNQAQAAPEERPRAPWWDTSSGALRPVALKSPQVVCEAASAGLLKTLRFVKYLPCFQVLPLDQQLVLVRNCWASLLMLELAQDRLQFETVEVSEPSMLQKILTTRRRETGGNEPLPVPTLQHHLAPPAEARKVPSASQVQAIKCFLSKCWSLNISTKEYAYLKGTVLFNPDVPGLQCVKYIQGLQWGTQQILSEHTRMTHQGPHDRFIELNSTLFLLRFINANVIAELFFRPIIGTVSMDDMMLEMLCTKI
hgDAF-12 ag – hgDAF-12 agonism, primary luciferase screen; HEK293 GAL4-hgDAF12 UAS-luciferase reporter, agonist luminescence; normalized to butyrate control; activation, % at 6.8 µM; 370,000 compounds, 1.8% hits;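 active = activation above a cutoff set at the mean of all screened compounds plus 3 SD, cut at about 10% in these data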;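 also: 0% = DMSO wells and 100% = sodium butyrate wells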
hcDAF12 agonist – activates DAF-12 receptor from parasite H. contortus | HEK293 hcDAF-12 lit1-tk-luc reporter, luminescence; 0% DMSO, 100% Δ7-dafachronic acid | activation, % at 6.8 µM | 370,000 compounds, 1.4% hits;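 active = activation above the mean of all tested compounds plus 3 SD, cut at about 5.5% in these data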;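 also: 100% = response to 3 µM Δ7-dafachronic acid high control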
ssDAF-12 act – S. stercoralis DAF-12 activation, primary screen. HEK293 ssDAF-12/GRIP1 lit1-tk-luc reporter, luminescence; % of 3 µM dafachronic acid response. activation, % at 6.8 µM. 370,000 compounds, 1% hits. AID 652126;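 active = activation above the mean over all tested compounds plus 3 SD, cut at about 0.9% in these data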;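 also: 0% = DMSO-only wells and 100% = 3 µM delta7-dafachronic acid wells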
SMARCA2 conf – confirmation of SMARCA2 (BRM) function activators | shares compounds with SMARCA2 act | MG213 cells, MMTV-luciferase with dexamethasone, luminescence, overnight; MG213 cells expressing E1A, Rb sequestered; DMSO wells 0%, reference activator 100% | activation, % at 9.1 µM | 3,500 compounds, 30% hits | AID 652260;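 active = activation above its plate's cutoff, the mean activation of tested wells plus 3 SD, cut at about 7.9% in these data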
GAL4-VP16 Luc – activates GAL4-VP16 luciferase, flagging SMARCA2 activator hits. shares compounds with SMARCA2 act. HEK293 GAL4-VP16 pG5luc reporter, luciferase luminescence; scaled: DMSO wells 0%, SAHA wells 100%. activation, % at 9.1 µM. 3,500 compounds, 41% hits. AID 686939;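 active = activation above the solvent-only control well mean plus 3 SD, averaged across control plates, cut at about 5.2% in these data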
LXRb hcDAF ctr – counter-screen for hcDAF-12 agonists: agonists of human LXR-beta | 3,400 tested, under 10 active | shares compounds with hcDAF12 agonist | activation, % at 6.8 µM | HEK293 Gal4-LXR tk-luc reporter, luminescence, 24 h; normalized: DMSO 0%, positive control 100%;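 active = mean percent activation of the reporter above a cutoff set as the average over tested compounds plus their standard deviation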
Target sequence (P55055 whole entry, looked up, the tested form may be a part): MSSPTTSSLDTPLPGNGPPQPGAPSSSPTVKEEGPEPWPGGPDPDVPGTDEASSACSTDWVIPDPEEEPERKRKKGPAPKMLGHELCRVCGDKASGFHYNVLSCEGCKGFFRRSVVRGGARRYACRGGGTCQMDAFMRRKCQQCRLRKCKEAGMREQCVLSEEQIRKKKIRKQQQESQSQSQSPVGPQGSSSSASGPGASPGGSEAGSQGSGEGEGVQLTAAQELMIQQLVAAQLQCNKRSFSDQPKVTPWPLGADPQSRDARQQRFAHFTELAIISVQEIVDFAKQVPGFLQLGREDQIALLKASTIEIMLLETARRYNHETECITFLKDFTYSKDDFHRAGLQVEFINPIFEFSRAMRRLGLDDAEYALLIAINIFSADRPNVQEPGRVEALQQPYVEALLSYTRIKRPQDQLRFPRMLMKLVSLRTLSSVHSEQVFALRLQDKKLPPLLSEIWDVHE
hcDAF12 ag – confirmation of H. contortus DAF-12 agonists. 3,400 compounds, 61% hits. HEK293 hcDAF-12 lit1-tk-luc reporter, luminescence; % of Δ7-dafachronic acid response. activation, % at 6.8 µM. shares compounds with hcDAF12 agonist;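 active = mean activation across triplicate tests above the threshold derived from the earlier primary screen, cut at about 5.5% in these data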;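 also: 0% = DMSO only wells and 100% = 3 µM Δ7-dafachronic acid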
Numbers without * were called inactive.

How did CC1(C(=O)NS(=O)(=O)c2ccccc2Cl)CCN1C(=O)c1ccco1 (stereo not given) do in these assays?
DAX1 inh-1: 1; SMARCA2 act: 0; hgDAF-12 ag: 2; hcDAF12 agonist: -2; ssDAF-12 act: -1

How did O=C1Nc2ccccc2/C1=C/c1cnc(-c2ccccc2)[nH]1 do in these assays?
DAX1 inh-1: 1; SMARCA2 act: 18*; DAX1 inh-2: 4.7*; hgDAF-12 ag: 5; hcDAF12 agonist: 9.7*; ssDAF-12 act: 1.2*; SMARCA2 conf: 13*; GAL4-VP16 Luc: 11*; LXRb hcDAF ctr: 1; hcDAF12 ag: 9.8*

Results for C(=N\Nc1ncnc2ccccc12)/c1ccccc1 ?
DAX1 inh-1: 3; SMARCA2 act: 9.2*; DAX1 inh-2: 0; hgDAF-12 ag: 15*; hcDAF12 agonist: 8.4*; ssDAF-12 act: 1.3*; SMARCA2 conf: 11*; GAL4-VP16 Luc: 9.1*; LXRb hcDAF ctr: 1; hcDAF12 ag: 8.5*

How did CC(C)Oc1ccc(CNC(=S)N/N=C/c2ccc([N+](=O)[O-])cc2)cc1 do in these assays?
DAX1 inh-1: 0; SMARCA2 act: 10*; DAX1 inh-2: 2; hgDAF-12 ag: 6; hcDAF12 agonist: -2; ssDAF-12 act: -2; SMARCA2 conf: -1; GAL4-VP16 Luc: 4

Results for COc1ccc(OC)c2nc3c(C(=O)NCCN(C)C)cccc3nc12 ?
DAX1 inh-1: 1; SMARCA2 act: 21*; DAX1 inh-2: 1; hgDAF-12 ag: 2; hcDAF12 agonist: 11*; ssDAF-12 act: 0; SMARCA2 conf: 52*; GAL4-VP16 Luc: 2; LXRb hcDAF ctr: 0; hcDAF12 ag: 9.2*

How did Cc1csc(-c2coc3cc(O)cc(C)c3c2=O)n1 do in these assays?
DAX1 inh-1: 1; SMARCA2 act: 9.0*; DAX1 inh-2: 3; hgDAF-12 ag: 10; hcDAF12 agonist: 13*; ssDAF-12 act: 1.6*; SMARCA2 conf: 15*; GAL4-VP16 Luc: 7.5*; LXRb hcDAF ctr: 1; hcDAF12 ag: 11*

What do the screens show for `O=C(NCCc1ccccc1)c1cc2ccccc2oc1=O`?
DAX1 inh-1: 0; SMARCA2 act: 2; DAX1 inh-2: 0; hgDAF-12 ag: 3; hcDAF12 agonist: 2; ssDAF-12 act: 1

How did CC1(C(=O)NS(=O)(=O)c2ccccc2C(F)(F)F)CCN1C(=O)CCc1cccs1 (stereo not given) do in these assays?
DAX1 inh-1: 1; SMARCA2 act: 8.7*; hgDAF-12 ag: 0; hcDAF12 agonist: 1; ssDAF-12 act: -1; SMARCA2 conf: -3; GAL4-VP16 Luc: 2

What do the screens show for `O=C(c1cc2ccccc2oc1=O)N1CCOCC1`?
DAX1 inh-1: 3; SMARCA2 act: 8.0*; DAX1 inh-2: 3; hgDAF-12 ag: 11*; hcDAF12 agonist: 6.7*; ssDAF-12 act: 0; SMARCA2 conf: 15*; GAL4-VP16 Luc: 4; LXRb hcDAF ctr: 1; hcDAF12 ag: 5.6*

How did Cc1ccc(-n2ncc(C(=O)NC3CC3)c2C2CCN(C(=O)OC(C)(C)C)CC2)cc1 do in these assays?
DAX1 inh-1: 0; SMARCA2 act: 0; DAX1 inh-2: 1; hgDAF-12 ag: -1; hcDAF12 agonist: 0; ssDAF-12 act: -1

Results for Cc1ccc(N=Nc2[nH]c3ccccc3c2O)cc1 ?
DAX1 inh-1: 2; SMARCA2 act: 9.1*; DAX1 inh-2: 3; hgDAF-12 ag: 13*; hcDAF12 agonist: 9.5*; ssDAF-12 act: 1; SMARCA2 conf: 14*; GAL4-VP16 Luc: 5; LXRb hcDAF ctr: 1; hcDAF12 ag: 12*

How did Cc1ccc(NC(=O)Nc2ccc(F)c(Cl)c2)cc1 do in these assays?
DAX1 inh-1: 1; SMARCA2 act: -3; DAX1 inh-2: 0; hgDAF-12 ag: 7; hcDAF12 agonist: 1; ssDAF-12 act: -1

Results for O=C(N/N=C/c1cc2ccccc2[nH]1)c1ccccc1Cl ?
DAX1 inh-1: 0; SMARCA2 act: 8.2*; DAX1 inh-2: 2; hgDAF-12 ag: 6; hcDAF12 agonist: 6.6*; ssDAF-12 act: 0; SMARCA2 conf: -2; GAL4-VP16 Luc: 0; LXRb hcDAF ctr: 0; hcDAF12 ag: 4

How did N/C(CS(=O)(=O)c1ccccn1)=N\OC(=O)c1ccccc1Cl do in these assays?
DAX1 inh-1: 1; SMARCA2 act: 11*; hgDAF-12 ag: 8; hcDAF12 agonist: 7.3*; ssDAF-12 act: 0; SMARCA2 conf: 3; GAL4-VP16 Luc: 8.0*; LXRb hcDAF ctr: 1; hcDAF12 ag: 4

How did O=C1c2cccc3c([N+](=O)[O-])ccc(c23)C(=O)N1O do in these assays?
DAX1 inh-1: -1; SMARCA2 act: 7; DAX1 inh-2: 1; hgDAF-12 ag: 1; hcDAF12 agonist: 0; ssDAF-12 act: -1

Results for Cc1cc(NC(=O)CSc2n[nH]c(-c3ccccc3Br)n2)no1 ?
DAX1 inh-1: 0; SMARCA2 act: -3; DAX1 inh-2: 0; hgDAF-12 ag: 0; hcDAF12 agonist: -1; ssDAF-12 act: -1

What do the screens show for `Cc1ccc(/C=N/NC(=O)c2ccco2)cc1`?
DAX1 inh-1: 2; SMARCA2 act: 8.8*; hgDAF-12 ag: 12*; hcDAF12 agonist: 3; ssDAF-12 act: -1; SMARCA2 conf: 6; GAL4-VP16 Luc: 11*

What do the screens show for `Cc1ccc(SCCC(=O)N2CCC(C(N)=O)CC2)cc1`?
DAX1 inh-1: 0; SMARCA2 act: -3; DAX1 inh-2: 1; hgDAF-12 ag: -1; hcDAF12 agonist: 1; ssDAF-12 act: -1

How did C=CCN1C(=O)C(=O)N(Cc2nc3ccccc3s2)C1=O do in these assays?
DAX1 inh-1: 1; SMARCA2 act: 8.7*; DAX1 inh-2: 3; hgDAF-12 ag: 6; hcDAF12 agonist: 9.6*; ssDAF-12 act: 1.2*; SMARCA2 conf: 8.2*; GAL4-VP16 Luc: 8.3*; LXRb hcDAF ctr: 1; hcDAF12 ag: 9.7*
